From PubChem BioAssay AID1578 (Sanford-Burnham Center for Chemical Genomics, 2009)
In all, about 290,000 compounds went through this assay and about 3,000 (1%) were called active. No stated cut-off is given here; in the data, active means inhibition mostly above about 36% (no sharp cut-off); inactive means mostly below about 34%. The list comes from a sample in which actives are over-represented; it also holds similar structures and randomly drawn compounds.

Test: inhibition of NOD1-driven NF-kB reporter – cell-based, luminescence, uHTS, primary screen (AID 1578);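 further: HEK-293T reporter cells stimulated with the NOD1 agonist gamma-tri-DAP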
Details: NOD1-driven NF-kB luciferase reporter cells, at 4 µM, stronger effect = higher value

inhibition, active:
CCC1C/C(=C\c2cccnc2)C(=O)/C(=C/c2cccnc2)C1 (configuration not stated) 103%, COc1ccc(N=CC2=C(O)c3ccccc3C2=O)c(OC)c1 72%, Cc1[nH]c2ccccc2c(=O)c1C(=O)/C=C/c1ccccc1 79.7%, N#Cc1c(Cl)nsc1NC(=O)c1ccccc1 89.1%, Cc1onc(-c2c(Cl)cccc2Cl)c1C(=O)N/N=C(\N)COc1ccc(Cl)cc1 71.9%

inhibition, inactive:
CC(C)CNC(=O)COC(=O)c1cc(Cl)cc(Cl)c1N -25.7%, COc1ccccc1C(=O)N/C(=C\c1cn(S(=O)(=O)N(C)C)c2ccccc12)C(=O)NCCN1CCOCC1 -15%, COc1cccc(C2CC(c3ccc(Cl)cc3)Nc3nc(N)nn32)c1 (configuration not stated) 13.7%, O=C(Nc1cccc(NC(=O)c2cncc(Br)c2)c1)c1cncc(Br)c1 -16.9%, c1ccc(CN(Cc2ccccc2)c2ncnc3c2nnn3Cc2ccccc2)cc1 -2.6%, COC(=O)Cc1ccc(NC(=O)c2ccc(C)c(C)c2)cc1 -39.1%, COc1ccc(/C=C2\SC(=O)N(CCNC(=O)Cc3coc4cc(OC)ccc34)C2=O)cc1 -10.8%, O=C(Nc1cccc(-c2nnc(-c3ccccc3)o2)c1)C1CC1 2.9%, Cc1c(C(=O)N2CCN(c3ccccc3)CC2)sc2ncnc(N3CCN(c4ccccn4)CC3)c12 27.4%, CCc1nc(CN2CCN(c3ccc(C(F)(F)F)cn3)CC2)c(C)[nH]1 -4.8%, O=S(=O)(NC1CC1)c1cccc(S(=O)(=O)N2CCCC2)c1 -9.9%, Cc1ccc(CN2CCNC(=O)C2CC(=O)NCCCn2cccn2)o1 (configuration not stated) -26.6%, O=C(CCl)N(C1CCCC1)C1CCS(=O)(=O)C1 (configuration not stated) 35.5%, Cc1ccc(CCCOC(=O)CN2CCCCC2)cc1 -29.9%, C/C(=N\NC(=O)COc1ccc(C(C)(C)C)cc1)c1ccc(-n2ccnc2)cc1 -48%, Nc1nc(Cl)nc(N(c2ccccc2)c2ccccc2)n1 -8.3%, CC(C)c1ccc(NC(=O)COC(=O)CCC(=O)c2cccs2)cc1 5.4%, COc1cccc(N(C(=O)c2sc(C)nc2C)C(C(=O)NCC2CCCO2)c2ccccc2)c1 (configuration not stated) -28.5%, O=C(NC1=NCCS1)c1cc(-c2cccc(Br)c2)nc2ccccc12 -10.6%, CCN(C(=O)CSc1nncs1)c1c(N)n(Cc2ccccc2)c(=O)[nH]c1=O 4.6%, Cc1cc(=O)c2ccc(C(F)(F)F)cc2[nH]1 -14.1%, CN(C(=O)c1cnc(N2CCN(c3ncccn3)CC2)c2ccccc12)c1ccc(Cl)cc1 14.2%
